Only some compounds are listed: those with a hit (about 21% of all), similar ones and a draw of the others.
Pf growth 96h: P. falciparum growth inhibition at 96 hour, primary screen for plastid delayed-death inhibitors. P. falciparum luciferase reporter growth, 96 h. Potency, µM (series often up to 28.7 µM), actives largely listed as inhibitors. hit rate 6.9% among 320,000
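Readout is luminescence from an integrated firefly luciferase in P. falciparum. Red cells, 2% hematocrit and 0.05% parasitemia final, were cultured with compound through two parasite generations (96 hours) at 37 C, 5% CO2.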
CHX counter: affects cycloheximide protein synthesis inhibition readout, counter-screen; cell reporter, cycloheximide protein synthesis inhibition counterscreen; max response, %; hit rate 12% among 300,000; AID 2314; in the data active = max response mostly above about 13%, no sharp cut-off; inactive = mostly below about 14%; also: read at 38.3 µM for the half of the compounds with a filed dose
Pf growth 48h: P. falciparum growth inhibition at 48 hours (one generation). P. falciparum luciferase growth in erythrocytes, 48 h. Potency, µM (highest dose often 28.7 µM), hits mostly inhibitors. hit rate 5.9% among 310,000
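Luminescence readout; reporter = integrated firefly luciferase in P. falciparum. RBC culture at 2% hematocrit, 0.1% parasitemia final, 37 C/5% CO2; decreased signal taken as growth inhibition.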
Shiga inhibitor: blocks Shiga toxin action in Vero cells; Vero cells, Shiga toxin protein synthesis inhibition reporter; hit rate 9.2% among 290,000; inhibition, % at 38.7 µM; in the data active = inhibition mostly above about 28%, no sharp cut-off; inactive = mostly below about 43%
Large screens that a line does not name were inactive. Unless noted, calls follow the shape of the dose curve; as a rule, active = well fitted inhibition curve with a large enough effect; inconclusive = small, poorly fitted or top-dose-only effect, or another doubt; inactive = no such curve, though single readings can be large or run the other way.

COCCCNC(=S)N(CCO)Cc1cc2cc3c(cc2[nH]c1=O)OCO3	none
Cc1ccc(-c2cc(C(=O)Nc3c(C)n(C)n(-c4ccccc4)c3=O)no2)cc1	none
CC(C)C(=O)Nc1ccc(N2CCCC2)cc1	Pf growth 96h 4.1µM (no result: Pf growth 48h)
CN(C)c1ccc(P(=O)(OC2CCCCC2)C(Nc2ccccc2)c2cccnc2)cc1 (stereo not drawn)	Pf growth 96h 2.9µM, Pf growth 48h 9.3µM
COc1ccc(-c2cc(C(=O)Nc3c(C)n(C)n(-c4ccccc4)c3=O)no2)cc1	Pf growth 96h 8.3µM, Pf growth 48h inconclusive
N#Cc1nc(COc2ccc(F)cc2)oc1N1CCCCC1	CHX counter 27
COC(=O)c1ccccc1NC(=O)c1ccc2nccnc2c1	Pf growth 96h inconclusive
O=C(CNC(=O)c1ccccc1C(F)(F)F)N/N=C/c1cccs1	none
Cc1ccc(-n2c(N)c(C(=O)Nc3c(C)n(C)n(-c4ccccc4)c3=O)c3nc4ccccc4nc32)cc1C	Pf growth 96h inconclusive, Pf growth 48h 10µM
O=[N+]([O-])/C=C\c1ccc(N2CCCC2)c(F)c1	Pf growth 96h inconclusive
O=C(Nc1ccc(Cl)cn1)c1ccc2nccnc2c1	CHX counter 32, Shiga inhibitor 132
Cc1nn(C)cc1CN(C)C(=O)c1cc(COc2ccc(F)cc2F)on1	Pf growth 96h inconclusive
COc1ccc2c(c1)C(=O)N1[C@H]3c4cc(OC)ccc4OC[C@@H]3[C@H](c3ccccc3)[C@]1(C)C(=O)N2	Pf growth 96h inconclusive, Pf growth 48h 13µM (no result: CHX counter, Shiga inhibitor)
CCOC(=O)C1=C(CC)Nc2ccccc2N/C1=N\S(=O)(=O)c1cc(Br)ccc1Br	Pf growth 96h inconclusive
CCCn1c(C)cc(C(=O)COC(=O)CN=C2NS(=O)(=O)c3ccccc32)c1C	none
O=C(Nc1ccccc1Cl)c1ccc2nccnc2c1	CHX counter 25, Shiga inhibitor 67
COc1ccccc1N(CC(=O)NC1CCCC1)C(=O)c1oc(C(C)(C)C)cc1C	Pf growth 48h inconclusive
CCOC(=O)C(C)On1c(-c2ccccc2)nc2ccc([N+](=O)[O-])cc21 (stereo not drawn)	CHX counter 35, Shiga inhibitor 50 (no result: Pf growth 96h)
CCOC(=O)C(C)On1c(-c2ccc(Cl)cc2)nc2ccc([N+](=O)[O-])cc21 (stereo not drawn)	none (no result: Pf growth 96h)
COCC(=O)N1CCCC(CNS(=O)(=O)c2ccc(OC)cc2)C1 (stereo not drawn)	Pf growth 96h 10µM
CN(C)C(=S)Nc1ccc(Cc2ccncc2)cc1	none
O=C(CN1C(=O)S/C(=C\c2ccccc2F)C1=O)NC1C=CS(=O)(=O)C1 (stereo not drawn)	Pf growth 96h inconclusive, Pf growth 48h inconclusive
Cc1ccc(CNC(=O)C2CCC(CNS(=O)(=O)c3cccc4cccnc34)CC2)cc1 (stereo not drawn)	Pf growth 96h 12µM, Pf growth 48h inconclusive
Cn1c(CNC(=O)CNC(=O)c2ccccc2)cc(=O)n(C)c1=O	none
Nc1c(C(=O)Nc2ccccc2)c2nc3ccccc3nc2n1-c1ccc(O)cc1	Pf growth 48h 13µM
O=C(NCc1cccs1)C1CCC(CNS(=O)(=O)c2ccccc2)CC1 (stereo not drawn)	none
OC(COc1ccc(CNCCc2ccc(C(F)(F)F)cc2)cc1)CN1CCCCC1 (stereo not drawn)	Pf growth 48h 2.1µM
CCN1CCN(C(=O)CCNC(=O)Cn2cnc3ccccc3c2=O)CC1	none
O=C(NCCc1ccccc1)C1CCC(CNS(=O)(=O)c2ccc(F)cc2)CC1 (stereo not drawn)	Pf growth 96h inconclusive, CHX counter 16
O=C(Nc1cccc2ccccc12)N1CCN(c2ncccn2)CC1	none
S=C(Nc1cccc2ccccc12)N1CCN(c2ncccn2)CC1	Pf growth 96h inconclusive, CHX counter 24
O=C(CSCc1cc(=O)n2ccsc2n1)Nc1ccccc1	Pf growth 96h inconclusive
Cc1ccc(Cn2ccsc2=NC(=O)COC(=O)c2ccc(O)cc2O)cc1	Pf growth 96h inconclusive, CHX counter 38, Pf growth 48h inconclusive, Shiga inhibitor 135
Cc1ccccc1CC1CCN(CCCNC(=O)Nc2ccccc2)CC1	none
CC1CCN(CCCNC(=O)C2CCC(CNS(=O)(=O)c3ccccc3)CC2)CC1 (stereo not drawn)	Pf growth 96h 12µM
Cc1ccc(-n2nnc3ccccc3c2=O)cc1C	CHX counter 50, Shiga inhibitor 100
COc1ccc2c(c1)OC[C@H]1[C@H]2N2C(=O)[C@H](C)NC(=O)[C@@]2(C)[C@H]1c1ccccc1	Pf growth 96h inconclusive (no result: CHX counter, Shiga inhibitor)
COc1ccc2c(c1)OC[C@H]1[C@H]2N2C(=O)c3cc(Br)ccc3NC(=O)[C@@]2(C)[C@H]1c1ccccc1	Pf growth 96h 5.2µM, Pf growth 48h 1.7µM (no result: CHX counter, Shiga inhibitor)
CCOC(=O)c1cc(S(=O)(=O)Nc2ccc(OC)cc2OC)cn1C	none
COc1ccc(-n2c(N)c(C(=O)Nc3c(C)n(C)n(-c4ccccc4)c3=O)c3nc4ccccc4nc32)cc1	Pf growth 96h 1.7µM, Pf growth 48h 4.7µM
O=C(Nc1ccc(Cl)cn1)c1cccnc1	CHX counter 15 (no result: Pf growth 96h)
OC[C@H]1O[C@@H](O[C@@H]2OC=C[C@H]3[C@H](O)[C@@H]4O[C@]4(CO)[C@@H]23)[C@H](O)[C@@H](O)[C@@H]1O	none (no result: Pf growth 96h, Pf growth 48h)
NC(=O)C1CCCN(C(=S)NCc2ccc3c(c2)OCO3)C1 (stereo not drawn)	none
O=C(O)COn1c(-c2ccccc2)nc2ccc([N+](=O)[O-])cc21	CHX counter 25, Shiga inhibitor 49
COc1ccc2c(c1)[C@H]1[C@H](CO2)[C@H](c2ccccc2)[C@]2(C)C(=O)N[C@H](C)C(=O)N12	Pf growth 96h inconclusive (no result: CHX counter, Shiga inhibitor)
CC(=O)Nc1ccc(S(=O)(=O)N(C)c2ccc(OCC(=O)OCC(=O)NCc3ccco3)cc2)cc1	none
COc1ccccc1C(=O)Nc1c(C)n(C)n(-c2ccccc2)c1=O	none
COc1ccc(N2CCN(c3oc(COc4ccccc4)nc3C#N)CC2)cc1	Pf growth 48h 13µM
C=CCn1c(CNC(=O)c2ccccc2F)nnc1SCC(=O)N1CCOCC1	Pf growth 96h inconclusive
C=CCNC(=O)CC(=O)N/N=C/c1cccc(C)c1	none
Cc1ccc(Cn2ccsc2=NC(=O)COC(=O)C(C)C)cc1	none
COc1ccc2c(c1)OC[C@H]1[C@H]2N2C(=O)c3cc(OC)c(OC)cc3NC(=O)[C@@]2(C)[C@H]1c1ccccc1	Pf growth 96h 6.6µM, Pf growth 48h 2.3µM (no result: CHX counter, Shiga inhibitor)
NC(=O)C1CCCN(C(=S)Nc2cccc3ccccc23)C1 (stereo not drawn)	Pf growth 96h 13µM
Cc1ccc(S(=O)(=O)NCC2CCC(C(=O)NCc3cccs3)CC2)cc1 (stereo not drawn)	Pf growth 96h 10µM
O=C(Nc1ccc(N2CCCC2)cc1)C(c1ccccc1)c1ccccc1	Pf growth 96h 4.7µM (no result: Pf growth 48h)
COc1ccc(CCNC(=O)C/C(C)=N/NC(=O)c2ccc([N+](=O)[O-])cc2Cl)cc1OC	none
O=C(Nc1ccc(N2CCCCC2)cc1)C(Cl)c1ccccc1 (stereo not drawn)	CHX counter 46
COc1ccc(CNC(=O)C2CCC(CNS(=O)(=O)c3ccccc3)CC2)cc1 (stereo not drawn)	Pf growth 48h 3.7µM
Cc1c(NC(=O)c2c(F)c(F)c(F)c(F)c2F)c(=O)n(-c2ccccc2)n1C	none
CCCCSC1=NN1c1nc(N)nc(C)c1CC	Pf growth 96h 8.3µM (no result: Pf growth 48h)
